From PubChem BioAssay (NCI) come the findings set out here.

This is part of a sample that, as a whole, favours compounds with a hit. Of some 83,000 tested, about 20% had one in any assay.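 48-hour exposure, single concentration, 96-well plates; percent growth endpoint where 0 means no net growth. Active: below 10.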 A number with no mark means an inactive call. The source made the active and inactive calls.

Test systems include DU-145 prostate; K-562 leukemia; MALME-3M melanoma; MDA-MB-231 breast; RXF 393 renal; SF-268 CNS; SF-295 CNS; SF-539 CNS; UACC-257 melanoma; M14 melanoma; HCT-15 colon; HT29 colon; SNB-75 CNS; SNB-19 CNS; U251 CNS; PC-3 prostate; SK-MEL-5 melanoma; UACC-62 melanoma; LOX IMVI melanoma; SK-MEL-28 melanoma.
What all share (test): NCI-60 one-dose screen, 48 h (100 = growth as untreated, 0 = no growth, -100 = all killed)
Settings in all cases: 10 µM unless noted

In the case of `COc1ccc(C2NC(=O)C(C#N)c3c2sc2c(F)cccc32)cc1` (stereo not given), the growth with DU-145 prostate was 67.8%; in the test with K-562 leukemia it was 14.1%; with MALME-3M melanoma, 47.2%; with MDA-MB-231 breast, 71.2%; with RXF 393 renal it was 55.9%; in the test on SF-268 CNS, 62%. For the same compound, the growth with SF-295 CNS was 30.5%; in the test with SF-539 CNS, 39.5%; in the test on UACC-257 melanoma, 63.9%; in the test on M14 melanoma, 33.3%; in the test with HCT-15 colon, 33.6%; in the test with HT29 colon, 50.5%. Further, the growth with SNB-75 CNS was 13.6%; in the test with SNB-19 CNS, 42.7%; in the test on U251 CNS, 47.3%; with PC-3 prostate, 52.4%; with SK-MEL-5 melanoma, 60.6%; with UACC-62 melanoma, 36.4%. The values for the growth in the test on LOX IMVI melanoma and in the test with SK-MEL-28 melanoma were 45.6% and 52.6%, respectively.
On to `COc1ccc(-c2cc(-c3ccc(Cl)cc3)nc(NCCCCNc3ccnc4cc(Cl)ccc34)n2)cc1`, for which the growth in the test with DU-145 prostate was 98.8%; in the test on K-562 leukemia, 0.414% (active); in the test with MALME-3M melanoma it was -18% (active); in the test with MDA-MB-231 breast, 73.4%; with RXF 393 renal, 26.5%; in the test with SF-268 CNS, 86.5%. Also, the growth was 83.8% in the test with SF-295 CNS; 64.8% with SF-539 CNS; 3.17% (active) in the test on UACC-257 melanoma; 34.6% with M14 melanoma; 0.532% (active) with HCT-15 colon; 4.81% (active) in the test with HT29 colon. Besides, the growth is 99.5% in the test with SNB-75 CNS; 95.5% in the test on SNB-19 CNS; 70.9% with U251 CNS; 54.8% in the test on PC-3 prostate; 26.8% in the test with SK-MEL-5 melanoma; 84.8% in the test with UACC-62 melanoma. For the same compound, the growth is -78.3% (active) in the test with LOX IMVI melanoma and -7.9% (active) in the test with SK-MEL-28 melanoma.
For the compound `Cc1ccc(S(=O)(=O)NCCCNc2nccc(-c3c(-c4cccc(F)c4)nc4occn34)n2)cc1`, the growth with DU-145 prostate was 73.8%; in the test with K-562 leukemia, 36.7%; in the test on MALME-3M melanoma, 64.6%; with MDA-MB-231 breast, 64%; in the test on RXF 393 renal, 77.7%; with SF-268 CNS it was 61.6%. Further, the growth is 100% in the test on SF-295 CNS; 95.1% with SF-539 CNS; 91.5% with UACC-257 melanoma; 57% with M14 melanoma; 73.4% with HCT-15 colon; 27.8% in the test with HT29 colon. The growth in the test on SNB-75 CNS is 73.5%; with SNB-19 CNS, 90.7%; in the test with U251 CNS it was 70.6%; in the test with PC-3 prostate, 44.3%; in the test on SK-MEL-5 melanoma it was 67.2%; in the test with UACC-62 melanoma, 58.6%. For the same compound, the growth in the test with LOX IMVI melanoma is 57.9%; in the test on SK-MEL-28 melanoma, 95.9%.
For `COc1cc2c(cc1OCCCCCOc1ccc(-n3c(C)nc4ccccc4c3=O)cc1)N=C[C@@H]1CCCN1C2=O`, the growth in the test with DU-145 prostate was -25.2% (active); with K-562 leukemia, -17.5% (active); with MALME-3M melanoma, -78.9% (active); in the test with MDA-MB-231 breast it was 2.33% (active); with RXF 393 renal, -73.9% (active); in the test with SF-268 CNS, -5.47% (active). In addition, the growth is -8.19% (active) with SF-295 CNS; -63% (active) in the test on SF-539 CNS; 20% in the test on UACC-257 melanoma; -64.3% (active) with M14 melanoma; 9.39% (active) in the test on HCT-15 colon; -1.24% (active) in the test with HT29 colon. The growth with SNB-75 CNS is -80.9% (active); in the test on SNB-19 CNS, 1.38% (active); in the test with U251 CNS, 3.85% (active); in the test on PC-3 prostate, 4.39% (active); with SK-MEL-5 melanoma it was -79.6% (active); in the test with UACC-62 melanoma, -74% (active). Moreover, the growth in the test with LOX IMVI melanoma is -32.2% (active); with SK-MEL-28 melanoma, -66.8% (active).
Take `CCOc1cc(/C=N\NC(=O)N/N=C/c2ccc(O)c(OCC)c2)ccc1O`: the growth in the test on DU-145 prostate is 14.9%; in the test on K-562 leukemia, 10.6%; in the test on MALME-3M melanoma it was 60.2%; in the test on MDA-MB-231 breast, 51.5%; with RXF 393 renal it was 24.9%; in the test on SF-268 CNS it was 45.7%. In addition, the growth in the test with SF-295 CNS was 18%; with SF-539 CNS it was -9.06% (active); in the test on UACC-257 melanoma, 61.9%; with M14 melanoma it was 19.3%; in the test with HCT-15 colon it was 28.7%; in the test on HT29 colon, 27.6%. Also, the growth was 0.378% (active) with SNB-75 CNS; 39.8% with SNB-19 CNS; 33.7% in the test with U251 CNS; 33% with PC-3 prostate; 11.5% with SK-MEL-5 melanoma; 26.2% with UACC-62 melanoma. In addition, the growth was 42.6% with LOX IMVI melanoma and 52.3% in the test with SK-MEL-28 melanoma.
Turning to `CCOC(=O)C(=Cc1ccccc1[N+](=O)[O-])C(=O)OCC`, the growth is -51.5% (active) in the test with DU-145 prostate; 0.762% (active) with K-562 leukemia; 67.3% in the test with MALME-3M melanoma; 9.18% (active) in the test on MDA-MB-231 breast; 0.0546% (active) in the test with RXF 393 renal; 13.3% in the test on SF-268 CNS. In addition, the growth was 95.5% in the test with SF-295 CNS; -15.5% (active) with SF-539 CNS; 42% with UACC-257 melanoma; 25.2% in the test on M14 melanoma; 5.68% (active) with HCT-15 colon; 11.4% with HT29 colon. Moreover, the growth was -7.8% (active) with SNB-75 CNS; 59.6% in the test on SNB-19 CNS; 23.4% in the test with U251 CNS; 47% in the test on PC-3 prostate; 20.4% with SK-MEL-5 melanoma; 32.3% with UACC-62 melanoma. Further, the growth was -18.5% (active) in the test on LOX IMVI melanoma and 33.7% in the test on SK-MEL-28 melanoma.
With `CC1Cc2ccc(OCCN(C)C)cc2C1=O` (stereo not given), the growth in the test on DU-145 prostate is 107%; in the test with K-562 leukemia it was 100%; in the test with MALME-3M melanoma, 108%; with MDA-MB-231 breast it was 112%; in the test on RXF 393 renal it was 110%; with SF-268 CNS, 103%. For the same compound, the growth is 99.6% in the test on SF-295 CNS; 99.5% in the test on SF-539 CNS; 80% with UACC-257 melanoma; 99.4% in the test on M14 melanoma; 108% with HCT-15 colon; 98.5% in the test with HT29 colon. In addition, the growth is 98% with SNB-75 CNS; 106% in the test with SNB-19 CNS; 89.5% in the test with U251 CNS; 89.9% with PC-3 prostate; 91.6% with SK-MEL-5 melanoma; 105% in the test on UACC-62 melanoma. Also, the growth in the test with LOX IMVI melanoma was 96.4%; in the test with SK-MEL-28 melanoma, 103%.
